# Screening data deposited in PubChem by National Center for Advancing Translational Sciences (NCATS).
# In the library only some 20% were active in any assay of this set; here they are far more common.
# HCMV inh = blocks human cytomegalovirus replication | actives 4.5% (n = 410,000) | HFF cells, HCMV-luciferase reporter, 72 h; stronger effect = lower value | activity change, negative = inhibition, % at 57.5 µM | AID 1259415; in the data active = activity change below about -60%; inconclusive = no clear call, values can overlap the other calls; inactive = above about -39%; note: % is set by controls: 0 for no effect and ±100 for the full control effect
#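 Inhibition of viral replication was scored as loss of reporter luminescence in HFFs infected with HCMV-luciferase (MOI 1 PFU/cell) for 72 h; compounds tested at 2 doses, normalized to buffer and Salinomycin controls.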
# Cycloheximide cs = affects cycloheximide protein synthesis inhibition readout, counter-screen; cell reporter, cycloheximide protein synthesis inhibition counterscreen; max response, %; actives 12% (n = 300,000); in the data active = max response mostly above about 13%, no sharp cut-off; inactive = mostly below about 14%; note: read at 38.3 µM for the half of the compounds with a filed dose; 0% is about no effect
# Pf growth 48h = P. falciparum growth inhibition at 48 hours (one generation); P. falciparum luciferase growth in erythrocytes, 48 h; Potency, µM (titrated, usually from 28.7 µM), inactives show top-dose activity change, negative = inhibition, most hits filed as inhibitors; actives 5.9% (n = 310,000); AID 504832; note: potency is the fitted concentration of half-maximal effect; % is set by controls: 0 for no effect and ±100 for the full control effect
#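 Parasite viability was followed by luminescence of a genomically integrated firefly luciferase. Cultures held 0.1% parasitemia at 2% hematocrit (final), incubated under 5% CO2 at 37 C.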
# Pf growth 96h = P. falciparum growth inhibition at 96 hours; P. falciparum luciferase reporter growth, 96 h; Potency, µM (doses to about 28.7 µM), for the others: at the top dose activity change, negative = inhibition, hits mostly inhibitors; actives 6.9% (n = 320,000); AID 504834; note: potency is the fitted concentration of half-maximal effect; % is set by controls: 0 for no effect and ±100 for the full control effect
#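 Parasite growth measured via integrated firefly luciferase reporter in P. falciparum. Infected erythrocytes at 2% hematocrit, 0.05% parasitemia final were treated 96 hours at 37 C under 5% CO2, and luminescence was read.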
# Shiga toxin inh = inhibitors of Shiga toxin in Vero cells; Vero cells, Shiga toxin protein synthesis inhibition reporter; inhibition, % at 38.7 µM; actives 9.2% (n = 290,000); AID 2315; in the data active = inhibition mostly above about 28%, no sharp cut-off; inactive = mostly below about 43%; note: 0% is about no effect
# Active calls of the source: *; ? = inconclusive; nt = no result shown; [ ] = remark or other dose. Unless noted, calls come from the whole dose curve; as a rule, active = well fitted inhibition curve with a large enough effect; inconclusive = small, poorly fitted or top-dose-only effect, or another doubt; inactive = no such curve, though single readings can be large or run the other way.
SMILES,HCMV inh,Cycloheximide cs,Pf growth 48h,Pf growth 96h,Shiga toxin inh
Cc1ccc(SCc2ccc(C(=O)Nc3nccs3)o2)cc1,9,38*,2%,-9%,81*
C=CCc1ccc(OCCOCCN(C)C)c(OC)c1,10,-3,nt,-16%,-3
COc1ccc(C(CNC(=O)COc2cc(C)c(Cl)c(C)c2)N2CCCCC2)cc1 (centres undefined),-5,17,?,10%,-10
O=S(=O)(N1CCOCC1)N1CCCN(S(=O)(=O)N2CCOCC2)CC1,-30,-1,-8%,28%,12
NC(=O)C1(N2CCCCC2)CCN(Cc2ccc(F)cc2)CC1,-34,-3,nt,3%,-9
COc1ccc(S(=O)(=O)Nc2ccc3oc4c(c3c2)C(=O)CC(C)(C)C4)cc1,-10,nt,nt,nt,nt
CCOC(=O)C1=CCN(S(=O)(=O)c2ccc(Cl)cc2)C1c1cccc(Cl)c1 (centres undefined),-31,nt,nt,nt,nt
C=CCn1cc(C(=O)c2cc(Br)ccc2O)cc(C#N)c1=O,?,-2,?,?,-6
COc1cc(NC(=O)N2CCc3nc(Nc4cc(Cl)cc(Cl)c4)ncc3C2)cc(OC)c1OC,-25,nt,nt,nt,nt
COc1ccc2c(c1)c(C(C)=O)c(C)n2-c1ccccc1,-1,2,nt,?,-11
CCc1cc(=O)oc2cc(C)c3c(-c4ccc(F)cc4)coc3c12,-2,nt,nt,nt,nt
Cc1ccc(OCc2ccc(C(=O)Nc3ccc(S(N)(=O)=O)cc3)o2)cc1,-29,18,?,26%,5
Cc1cc(=O)[nH]c(SCC(=O)N2CCN(S(=O)(=O)c3ccccc3)C2)n1,-5,-1,13%,3%,48
COc1cccc(CSc2nc3ccccc3cc2C=O)c1,-100*,4,26%,35%,-5
COc1cc2nc(NC(=O)c3ccc(S(=O)(=O)N4CCc5ccccc54)cc3)sc2cc1OC,-72*,nt,nt,nt,nt
O=c1c(-c2cc(-c3ccc(F)cc3)nc3c2COc2ccc(Cl)cc2-3)coc2ccc(F)cc12,-21,nt,nt,nt,nt
CSc1nc(N)nc2c1ncn2CC(=O)N[C@H](CO)Cc1c[nH]c2ccccc12,-5,nt,nt,nt,nt
CCSC1=NC2(CCCCC2)Nc2sc3c(c21)CCCC3,22,-1,nt,2.6µM*,-8
NC(=S)N/N=C/c1c[nH]c2ccc(OCc3ccccc3)cc12,nt,4,?,?,14
O=C1CC(c2ccccc2)CC(O)=C1C=Nc1ccccc1O (centres undefined),-75*,23*,?,157%,32
Cc1ccc(NS(=O)(=O)c2cc([N+](=O)[O-])ccc2NNC(=S)Nc2cccc(Cl)c2)c(C)c1,nt,0,0%,?,-9
O=C(CCCCCN1C(=O)c2ccccc2C1=O)NCc1ccco1,25,-1,nt,1µM*,-12
Cc1ccccc1C(=O)Oc1ccccc1C(=O)N1CCOCC1,12,-2,-13%,8.3µM*,10
CCOC(=O)C1=C([Si](C)(C)C)c2ccccc2N(S(=O)(=O)C(F)(F)F)C1C(=O)OCC (centres undefined),nt,3,nt,nt,56
COCCCNC(=O)NC(CCC(C)C)c1c(-n2cccc2)sc2c1CCN(C)C2 (centres undefined),11,nt,nt,nt,nt
SMILES,HCMV inh,Cycloheximide cs,Pf growth 48h,Pf growth 96h,Shiga toxin inh
Cc1cccn2c(=O)c3cc(C(=O)NC4CCCCC4C)n(C)c3nc12 (centres undefined),-16,-6,-25%,7%,-7
O=C(Cc1ccc(Cl)c(Cl)c1)N1CCOCC1,-8,8,?,?,35*
Cc1ccc(C(=O)N/N=C\c2c(C)nn(-c3ccccc3)c2Cl)cn1,-28,15,-4%,?,15
CCCn1c(=O)[nH]c(=O)c2c(C(F)(F)F)cc(-c3ccc(C)cc3)nc21,9,6,40%,2.6µM*,-4
CCn1c2ccc(F)cc2c2nnc(NN)nc21,-1,-1,?,3.7µM*,-9
COc1ccc(C2C(C#N)=C(/N=C/N3CCN(C)CC3)OC3=C2C(=O)CC(C)(C)C3)cc1OC (centres undefined),-27,-3,?,7%,-3
CCOc1ccccc1C(=O)NCC(=O)OCC(=O)c1c(N)n(C)c(=O)n(C)c1=O,-7,nt,nt,nt,nt
Cc1ccc(C2(C)CC(C)(C)N(C(=O)CSc3nnc(C)s3)c3ccccc32)cc1 (centres undefined),-39,1,13µM*,?,-11
CCN(CC)S(=O)(=O)c1cc(NC(=O)C(C)N(C)CC(=O)Nc2c(C)cccc2C)ccc1C (centres undefined),-22,-1,12µM*,12µM*,-4
CC(=O)c1c(C)[nH]c(C(=O)Nc2ccc3c(c2)OCCO3)c1C,300,38*,136%,-19%,99*
Cc1ccc(C)c(S(=O)(=O)N2CCCOC2CNC(=O)C(=O)NCCCN2CCOCC2)c1 (centres undefined),?,-3,-2%,3%,-8
N#Cc1cc2c(nc1SCC(=O)Nc1sc3c(c1C#N)CCC3)CCC2,24,7,19%,52%,-1
CC(=O)c1cnc2nc(SCc3ccc(C)cc3)nn2c1C,-21,-2,28%,13µM*,nt
COc1ccc(OC)c(NC(=O)CSc2nc3n[nH]c(C)c3c(=N)n2-c2cccc(Cl)c2C)c1,?,25*,?,?,-2
Cc1ccc(Cl)cc1N1CCN(C(=O)c2noc(C)c2[N+](=O)[O-])CC1,-105*,10,?,?,5
O=C(CN1C(=O)COc2ccc(S(=O)(=O)N3CCOCC3)cc21)NCc1ccccn1,-35,-2,30%,7%,30
O=[N+]([O-])c1cc(C(F)(F)F)ccc1NC1CCN(Cc2ccccc2)CC1,18,1,7.4µM*,6%,-6
CCOc1ccc(NC(=O)CN(C)C(=O)c2cc(-c3ccncc3)nc3ccccc23)cc1OCC,13,nt,?,?,nt
Cc1ccc(N(CC(=O)NCc2ccc(F)cc2)S(=O)(=O)c2c(C)n[nH]c2C)cc1,-21,-7,-34%,3%,-2
COc1cccc(-n2c(SCC(=O)NC3CCCC3)nnc2-c2ccco2)c1,-20,2,2.1µM*,-2%,25
O=C(Nc1ccc(Cl)c(Cl)c1)N1CCOCC1,0,15,8%,23%,37*
COc1cccc2oc(-c3ccco3)cc(=O)c12,-10,30*,?,-103%,24
CCCOc1ccc(C(=O)Nc2nc(C)c(Cc3ccc4c(c3)OCO4)s2)cc1,?,24*,10µM*,?,72*
Cc1cc(NC(=O)/C=C/c2ccc(F)cc2)n(-c2nc3ccccc3[nH]2)n1,41,9,?,-50%,12
COc1ccc(Cl)cc1NC(=O)CN(C)C(=O)c1cc(-c2ccncc2)nc2ccccc12,22,nt,9.3µM*,5.2µM*,nt
COc1cc(Br)cc2cc(C(=O)N3CCOCC3)c(=O)oc12,4,1,39%,3.3µM*,-12
COC(=O)c1cc(-c2cc(OC)ccc2OC)nc2c1c(=O)n(C)c(=O)n2Cc1ccccc1,13,5,?,2.1µM*,-6
